Source: PubChem BioAssay AID1159580 (chemical genetic matrix, 2015)
Values joined by “and” are separate entries in the source; they are usually repeats but may differ in a detail not shown here. Equal entries are not always repeated. The whole screen tested about 5,500 compounds, of which about 2,000 (36%) were called active. Not shown: some 18% with an inconclusive outcome. Cut-off read from the data, not from the text of the source: active = normalized growth mostly below about 0.91 (no sharp cut-off); inconclusive = no clear call, values can overlap the other calls; inactive = mostly above about 0.92. The list shows a part of the results.

Test: chemical genetic growth profiling, strain panel (AID 1159580);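 note: tested at 20 µM; growth read once vehicle control cultures reached saturation at 30 °C; 1 = growth at the plate median or of vehicle wells; lower values mean less growth of the strain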
Conditions: growth OD

Measured: normalized growth

O=[N+]([O-])/C=C/c1ccsc1
active: S. cerevisiae deletion strains, locus YAL013W, strain DEP1, active compounds read low 0.0965 | S. cerevisiae deletion strains, locus YAR019C, strain CDC15, active compounds read low 0.0973 | S. cerevisiae deletion strains, locus YBL105C, strain PKC1, active compounds read low 0.088 | S. cerevisiae deletion strains, locus YBR135W, strain CKS1, active compounds read low 0.0811 | S. cerevisiae deletion strains, locus YBR136W, strain MEC1, active compounds read low 0.0958 | S. cerevisiae deletion strains, locus YBR160W, strain CDC28, active compounds read low 0.0863 | S. cerevisiae deletion strains, locus YBR229C, strain ROT2, active compounds read low 0.0538 | S. cerevisiae deletion strains, locus YCL061C, strain MRC1, active compounds read low 0.0534 | S. cerevisiae deletion strains, locus YDL017W, strain CDC7, active compounds read low 0.0862 | S. cerevisiae deletion strains, locus YDL028C, strain MPS1, active compounds read low 0.108 | S. cerevisiae deletion strains, locus YDL101C, strain DUN1, active compounds read low 0.0979 and 0.0659 | S. cerevisiae deletion strains, locus YDL108W, strain KIN28, active compounds read low 0.1 | S. cerevisiae deletion strains, locus YDL132W, strain cdc53, active compounds read low 0.0899 | S. cerevisiae deletion strains, locus YDL214C, strain PRR2, active compounds read low 0.0917 | S. cerevisiae deletion strains, locus YDR052C, strain DBF4, active compounds read low 0.0918 | S. cerevisiae deletion strains, locus YDR054C, strain cdc34, active compounds read low 0.0966 | S. cerevisiae deletion strains, locus YDR150W, strain NUM1, active compounds read low 0.319 | S. cerevisiae deletion strains, locus YDR226W, strain ADK1, active compounds read low 0.377 | S. cerevisiae deletion strains, locus YDR477W, strain SNF1, active compounds read low 0.0976 | S. cerevisiae deletion strains, locus YEL061C, strain CIN8, active compounds read low 0.0749 | S. cerevisiae deletion strains, locus YER123W, strain YCK3, active compounds read low 0.0988 | S. cerevisiae deletion strains, locus YER133W, strain GLC7, active compounds read low 0.0944 | S. cerevisiae deletion strains, locus YFL009W, strain cdc4, active compounds read low 0.09 | S. cerevisiae deletion strains, locus YFL029C, strain CAK1, active compounds read low 0.0924 | S. cerevisiae deletion strains, locus YFR003C, strain YPI1, active compounds read low 0.126 | S. cerevisiae deletion strains, locus YFR019W, strain FAB1, active compounds read low 0.0932 | S. cerevisiae deletion strains, locus YFR028C, strain CDC14, active compounds read low 0.0832 | S. cerevisiae deletion strains, locus YGR040W, strain KSS1, active compounds read low 0.102 | S. cerevisiae deletion strains, locus YGR052W, strain FMP48, active compounds read low 0.105 | S. cerevisiae deletion strains, locus YGR078C, strain PAC10, active compounds read low 0.0512 | S. cerevisiae deletion strains, locus YGR092W, strain DBF2, active compounds read low 0.101 | S. cerevisiae deletion strains, locus YHR030C, strain SLT2, active compounds read low 0.086 and 0.114 | S. cerevisiae deletion strains, locus YHR079C, strain IRE1, active compounds read low 0.115 | S. cerevisiae deletion strains, locus YHR082C, strain KSP1, active compounds read low 0.122 | S. cerevisiae deletion strains, locus YHR087W, strain rtc3, active compounds read low 0.0574 | S. cerevisiae deletion strains, locus YHR205W, strain SCH9, active compounds read low 0.014 | S. cerevisiae deletion strains, locus YIL147C, strain SLN1, active compounds read low 0.266 | S. cerevisiae deletion strains, locus YJL095W, strain BCK1, active compounds read low 0.104 | S. cerevisiae deletion strains, locus YJL128C, strain PBS2, active compounds read low 0.0942 | S. cerevisiae deletion strains, locus YJL157C, strain FAR1, active compounds read low 0.0861 | S. cerevisiae deletion strains, locus YJL187C, strain SWE1, active compounds read low 0.0512 | S. cerevisiae deletion strains, locus YJR016C, strain ILV3, active compounds read low 0.0858 | S. cerevisiae deletion strains, locus YJR043C, strain POL32, active compounds read low 0.0674 | S. cerevisiae deletion strains, locus YJR066W, strain TOR1 (second series), active compounds read low 0.0922 | S. cerevisiae deletion strains, locus YJR066W, strain TOR1, active compounds read low 0.121 | S. cerevisiae deletion strains, locus YJR075W, strain HOC1, active compounds read low 0.072 | S. cerevisiae deletion strains, locus YKL048C, strain ELM1, active compounds read low 0.109 | S. cerevisiae deletion strains, locus YKL067W, strain YNK1, active compounds read low 0.0882 | S. cerevisiae deletion strains, locus YKL101W, strain HSL1, active compounds read low 0.0953 | S. cerevisiae deletion strains, locus YKL190W, strain CNB1, active compounds read low 0.0559 | S. cerevisiae deletion strains, locus YKL193C, strain SDS22, active compounds read low 0.0818 | S. cerevisiae deletion strains, locus YKL203C, strain TOR2, active compounds read low 0.102 | S. cerevisiae deletion strains, locus YLR039C, strain RIC1, active compounds read low 0.0823 | S. cerevisiae deletion strains, locus YLR058C, strain SHM2 (second series), active compounds read low 0.0499 | S. cerevisiae deletion strains, locus YLR085C, strain ARP6, active compounds read low 0.0726 | S. cerevisiae deletion strains, locus YLR113W, strain HOG1, active compounds read low 0.133 | S. cerevisiae deletion strains, locus YLR133W, strain CKI1, active compounds read low 0.107 | S. cerevisiae deletion strains, locus YLR262C, strain YPT6, active compounds read low 0.074 | S. cerevisiae deletion strains, locus YLR403W, strain SFP1, active compounds read low 0.0115 | S. cerevisiae deletion strains, locus YML070W, strain DAK1, active compounds read low 0.0892 | S. cerevisiae deletion strains, locus YML094W, strain GIM5, active compounds read low 0.0766 | S. cerevisiae deletion strains, locus YMR001C, strain CDC5, active compounds read low 0.0846 | S. cerevisiae deletion strains, locus YMR205C, strain PFK2 (second series), active compounds read low 0.0874 | S. cerevisiae deletion strains, locus YMR219W, strain ESC1, active compounds read low 0.0511 | S. cerevisiae deletion strains, locus YMR263W, strain SAP30, active compounds read low 0.0973 | S. cerevisiae deletion strains, locus YMR277W, strain FCP1, active compounds read low 0.0872 | S. cerevisiae deletion strains, locus YNL006W, strain LST8, active compounds read low 0.0854 | S. cerevisiae deletion strains, locus YNL020C, strain ARK1, active compounds read low 0.0962 | S. cerevisiae deletion strains, locus YNL153C, strain GIM3, active compounds read low 0.0541 | S. cerevisiae deletion strains, locus YNL161W, strain CBK1, active compounds read low 0.0827 | S. cerevisiae deletion strains, locus YNL183C, strain NPR1, active compounds read low 0.113 | S. cerevisiae deletion strains, locus YNL207W, strain RIO2, active compounds read low 0.0963 | S. cerevisiae deletion strains, locus YNL222W, strain SSU72, active compounds read low 0.0831 | S. cerevisiae deletion strains, locus YNL298W, strain CLA4 (second series), active compounds read low 0.0744 | S. cerevisiae deletion strains, locus YNL307C, strain MCK1 (second series), active compounds read low 0.106 | S. cerevisiae deletion strains, locus YNL322C, strain KRE1, active compounds read low 0.238 | S. cerevisiae deletion strains, locus YNR030W, strain Alg12, active compounds read low 0.0788 | S. cerevisiae deletion strains, locus YOL078W, strain AVO1, active compounds read low 0.0843 | S. cerevisiae deletion strains, locus YOL136C, strain PFK27, active compounds read low 0.0965 | S. cerevisiae deletion strains, locus YOR061W, strain CKA2, active compounds read low 0.0882 | S. cerevisiae deletion strains, locus YOR119C, strain RIO1, active compounds read low 0.112 | S. cerevisiae deletion strains, locus YOR231W, strain MKK1, active compounds read low 0.109 | S. cerevisiae deletion strains, locus YOR329C, strain SCD5, active compounds read low 0.0876 | S. cerevisiae deletion strains, locus YPL031C, strain PHO85, active compounds read low 0.0965 | S. cerevisiae deletion strains, locus YPL055C, strain LGE1, active compounds read low 0.254 | S. cerevisiae deletion strains, locus YPL153C, strain RAD53, active compounds read low 0.0949 | S. cerevisiae deletion strains, locus YPL204W, strain HRR25, active compounds read low 0.0984 | S. cerevisiae deletion strains, locus YPL209C, strain IPL1, active compounds read low 0.0842 | S. cerevisiae deletion strains, locus YPL241C, strain CIN2, active compounds read low 0.106 | S. cerevisiae deletion strains, locus YPL256C, strain CLN2, active compounds read low 0.133 | S. cerevisiae deletion strains, locus YPR025C, strain CCL1, active compounds read low 0.0831 | S. cerevisiae deletion strains, locus YPR106W, strain ISR1, active compounds read low 0.0863 | S. cerevisiae deletion strains, locus YPR111W, strain DBF20, active compounds read low 0.0864 | S. cerevisiae deletion strains, locus YPR135W, strain CTF4, active compounds read low 0.212 | S. cerevisiae deletion strains, strain NNK1, active compounds read low 0.0961 | S. cerevisiae deletion strains, strain TSCII, active compounds read low 0.0894 | S. cerevisiae strains, strain wild type, active compounds read low 0.0538
